# Targets with the largest changes are over-represented here; the source holds about 21,000 in all.
# Target: WDR43_Q15061_158_HIVEWNVQTCK (UniProt Q15061)
# Assay: probe-labelled cysteine peptide fold change vs DMSO (competition) (log2 fold change); higher = less target engagement (more negative = stronger competition)
# Settings: THP-1, incubation time: 4 h
# 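Note: competitive profiling in live THP-1 cells: cysteine peptides tagged with an iodoacetamide desthiobiotin (IA-DTB) probe, intensity after compound treatment relative to DMSO-treated cells.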
# WDR43_Q15061_158_HIVEWNVQTCK, sequence (Q15061 whole entry, looked up): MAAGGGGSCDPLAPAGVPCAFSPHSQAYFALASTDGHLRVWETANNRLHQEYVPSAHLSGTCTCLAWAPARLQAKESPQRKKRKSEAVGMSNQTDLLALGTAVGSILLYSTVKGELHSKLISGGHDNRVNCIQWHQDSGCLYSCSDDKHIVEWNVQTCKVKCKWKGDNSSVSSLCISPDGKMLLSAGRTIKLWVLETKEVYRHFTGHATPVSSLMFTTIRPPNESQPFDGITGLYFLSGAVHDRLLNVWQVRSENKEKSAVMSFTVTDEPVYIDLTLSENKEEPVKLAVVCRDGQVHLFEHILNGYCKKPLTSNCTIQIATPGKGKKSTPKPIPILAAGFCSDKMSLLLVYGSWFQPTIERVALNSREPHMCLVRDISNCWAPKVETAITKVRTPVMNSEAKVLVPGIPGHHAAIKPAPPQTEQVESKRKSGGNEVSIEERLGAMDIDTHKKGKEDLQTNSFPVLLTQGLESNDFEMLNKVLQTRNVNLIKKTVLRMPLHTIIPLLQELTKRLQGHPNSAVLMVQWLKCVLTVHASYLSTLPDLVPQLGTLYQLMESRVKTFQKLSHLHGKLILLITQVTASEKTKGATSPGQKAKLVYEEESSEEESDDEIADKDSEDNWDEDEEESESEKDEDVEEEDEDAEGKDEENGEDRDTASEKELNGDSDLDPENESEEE
smiles,measurement,setting,value
Cc1cc(C(=O)N2CCCN(C(=O)CCl)CC2)ccc1-c1ccccc1 [compound 10],probe-labelled cysteine peptide fold change,10 µM,-0.0124
same,probe-labelled cysteine peptide fold change,50 µM,-0.0233
